Data reported in PubChem BioAssay (EPA / NIEHS).
“And” between values parts separate entries of the source, which are not always exact repeats. Equal entries are not always repeated. Inconclusive results are not listed. The source made the active and inactive calls. How the source made its calls: active means hit-call score of the fitted dose curve at least 0.9, where 1 is the maximum; inconclusive means response in the unintended direction; inactive means score below 0.9.

Test: CCTE_Shafer_MEA_acute_LDH: CCTE's Lactate Dehydrogenase Assay for Cytotoxicity in the Neural Acute Assay, Shafer Lab (AID 2284086);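 further: active means LDH release rises above DMSO vehicle level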
Method: CCTE_Shafer_MEA_acute assay is conducted using Axion Biosystems 48 well microelectrode array (MEA) plates and Maestro recording system. Each well of the MEA plate contains a grid of 16 microelectrodes embedded in the culture surface. Electrically active cells, such as neurons, can be cultured over the electrodes, and electrical activity in these cells can be recorded extracellularly. The spontaneous firing of neurons is captured from each electrode on a microsecond timescale providing both temporally and spatially precise data. […] The CCTE_Shafer_MEA_acute assay uses primary cultures of rat cortical neurons. As these cultures mature over time, neural networks develop functional activity and form cohesive networks in which electrical activity can be highly coordinated. Baseline 40-minute recordings are made on days post-plating 13 or 15, followed by a secondary 40-minute recording after chemical exposure.CCTE_Shafer_MEA_acute_LDH is a component of the CCTE_Shafer_MEA_acute assay. It measures the lactate dehydrogenase enzyme activity using spectrophotometry.Data from the assay component CCTE_Shafer_MEA_acute_LDH was analyzed into 1 assay endpoint. This assay endpoint, CCTE_Shafer_MEA_acute_LDH, was analyzed in the positive analysis fitting direction relative to DMSO as the negative control and baseline of activity. Using a type of viability reporter, gain-of-signal activity can be used to understand cell viability.
Immediately following the 40 min recording in the presence of compounds, 50 uL of media was removed from each well and transferred to a sterile 96-well plate. This was used to determine LDH released from cells during compound exposure using a kit from Promega where absorbance was determined in a Molecular Devices VersaMax plate reader at 490 nm.

Compound | outcome | AC50
c1ccc(N=Nc2ccccc2)cc1 | inactive | –
C[N+](C)(C)CC1CO1 (centres undefined) | inactive | –
CCN(CC)CCO | inactive | –
CCC[CH2][Sn]([Cl])([CH2]CCC)[CH2]CCC | – | 29.7 µM (active) and 15 µM (active)
ClC1=C(Cl)[C@]2(Cl)[C@H]3[C@H]([C@@H]4C=C[C@H]3C4)[C@@]1(Cl)C2(Cl)Cl | inactive | –
CCCCOC(=O)c1ccccc1C(=O)OCc1ccccc1 | inactive | –
O=P(OCCCl)(OCCCl)OCCCl | inactive | –
ClC1=C(Cl)C2(Cl)C3C(Cl)C=CC3C1(Cl)C2(Cl)Cl (centres undefined) | inactive | –
Cc1ccc(N)c(N)c1 | inactive | –
ClCCOCCCl | inactive | –
N#CC(Br)Br | inactive | –
CC(C)COC(=O)c1ccccc1C(=O)OCC(C)C | inactive | –
CC(C)(C)C(O)(CCc1ccc(Cl)cc1)Cn1cncn1 (centres undefined) | inactive | –
[Cl-].[Cl-].[Hg+2] | – | 30.6 µM (active)
Cc1cc(N=Nc2ccccc2C)ccc1N | inactive | –
CCC(C)c1ccc(O)cc1 (centres undefined) | inactive | –
Clc1ccc(C(c2ccc(Cl)cc2)C(Cl)(Cl)Cl)cc1 | inactive | –
CC(C)(OOC(C)(C)c1ccccc1)c1ccccc1 | inactive | –
CC(C)(O)c1cnn2c(-c3ccc(F)c(-c4c(F)cccc4C#N)c3)cnc2n1 | inactive | –
O=C(Oc1ccc(Br)cc1)N1CCN2CCC1CC2 | inactive | –
O=Cc1ccco1 | inactive | –
O=C(N[C@H](c1ccccc1)[C@@H]1CN2CCC1CC2)c1c(Cl)ccc(C(F)(F)F)c1Cl | inactive | –
Clc1ccc(C(c2ccc(Cl)cc2)C(Cl)Cl)cc1 | inactive | –
CCCCCCCCn1sccc1=O | inactive | –
